Compounds with a hit are over-represented: about 0.98% of the library has one in this group of screens.
cardiac RTF act – cardiac RTF calcium sensitization; activation, % at 7.2 µM; IANBD-labeled TnC RTF fluorescence at EC20 calcium; 0% EC20 calcium, 100% full calcium; AID 493008; 340,000 tested, 0.24% active;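 active means activation above the mean over all tested compounds plus 3 SD, cut at about 30% in these data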;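 further: rise in fluorescence read as greater calcium sensitivity of cardiac thin filaments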
Keap1 Nrf2 FP – inhibitors of human Keap1-Nrf2 protein-protein interaction; Q14145; Keap1 Kelch-Nrf2 peptide fluorescence polarization, 1536-well; inhibition, % at 9.4 µM; 340,000 tested, 0.15% active; AID 504523; in the data active means inhibition above about 12%;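 further: human Keap1 Kelch domain with fluorescein labeled Nrf2 9mer peptide probe; 0% = neutral control wells and 100% = peptide positive control; higher means more block of Keap1 binding to Nrf2 peptide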
Target sequence (Q14145 whole entry, looked up, the tested form may be a part): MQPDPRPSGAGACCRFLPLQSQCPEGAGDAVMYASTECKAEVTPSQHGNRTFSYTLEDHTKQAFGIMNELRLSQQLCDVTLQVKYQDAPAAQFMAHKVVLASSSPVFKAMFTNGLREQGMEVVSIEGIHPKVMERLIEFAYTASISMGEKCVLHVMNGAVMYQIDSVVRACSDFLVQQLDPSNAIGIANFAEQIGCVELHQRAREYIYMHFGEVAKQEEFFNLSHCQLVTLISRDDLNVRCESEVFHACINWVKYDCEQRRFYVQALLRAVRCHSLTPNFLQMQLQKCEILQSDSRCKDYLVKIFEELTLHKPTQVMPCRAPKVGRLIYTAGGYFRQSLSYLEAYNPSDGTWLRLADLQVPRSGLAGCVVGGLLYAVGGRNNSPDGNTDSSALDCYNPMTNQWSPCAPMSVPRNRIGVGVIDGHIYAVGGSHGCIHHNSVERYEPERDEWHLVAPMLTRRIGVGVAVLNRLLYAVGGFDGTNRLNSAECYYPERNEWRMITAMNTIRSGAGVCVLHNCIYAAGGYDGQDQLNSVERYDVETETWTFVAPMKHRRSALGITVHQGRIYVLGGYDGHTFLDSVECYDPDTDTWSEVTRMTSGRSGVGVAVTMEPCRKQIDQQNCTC
LANA-H2A inh – blocks KSHV LANA binding to histone H2A/H2B. Q9QR71. cell-free LANA-H2A/H2B peptide, fluorescence polarization. inhibition, % (concentration not given with the values). 320,000 tested, 0.6% active; in the data active means inhibition mostly above about 10%, no sharp cut-off; inactive means mostly below about 6.7%
C-LANA FP – inhibitors of KSHV LANA C-terminal domain DNA binding. inhibition, % at 9 µM. AID 504423. 340,000 tested, 0.078% active. MBP-C-LANA/FAM-LBS DNA binding, fluorescence polarization;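 active means highest replicate inhibition at or above 60% at 9 µM, even if other replicates fall short; inactive means all replicates below 60% inhibition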;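 further: 0% = neutral control wells and 100% = 4 µM acridine orange control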
RTF Ca sens inh – cardiac RTF calcium desensitization. P19429+P45379. IANBD-labeled cardiac RTF, Ca2+ fluorescence. inhibition, % at 7.15 µM. 340,000 tested, 0.12% active;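 active means inhibition above the mean inhibition of all tested compounds plus 3 SD, cut at about 17% in these data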;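 further: assay run at fixed EC70 calcium of 1.6 mM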
An asterisk follows results filed as active; ? = inconclusive; · = no result given; + = active, no number.

SMILES	cardiac RTF act	Keap1 Nrf2 FP	LANA-H2A inh	C-LANA FP	RTF Ca sens inh
N#CC(C#N)=C/C(C#N)=C(/N)N1CCN(c2ccc(Cl)cc2)CC1	4	-3	18*	1	-2
CCO[C@@H]1OC(C(=O)N2CCOCC2)=C[C@H](C(C)(C)C)[C@H]1CCCO	-3	2	-1	2	-7
CN(CC(=O)OCC(=O)NCc1ccccc1)S(=O)(=O)c1ccc(Cl)cc1	-1	0	-1	7	-18
c1ccc(Nc2cccc3c(Nc4ccccc4)cccc23)cc1	-6	6	5	-1	-8
COc1ccc(N=C2S/C(=C\c3ccc(OCC(=O)O)cc3)C(=O)N2CCc2c[nH]c3ccccc23)cc1	-8	-5	·	1	5
CN1CCCC(CC2c3ccccc3Sc3ccccc32)C1 (configuration not stated)	-3	2	3	0	5
Cc1ccccc1NS(=O)(=O)c1ccc(C(=O)NCC(c2ccco2)N(C)C)cc1 (configuration not stated)	0	0	20*	0	-4
CC(=O)N1CCCN(Cc2nc(C3(c4ccc(C)cc4)CCCC3)no2)CC1	-3	-7	-3	-3	-8
O=C(O)c1ccc(CSc2nc3ccccc3c(=O)n2-c2ccccc2)cc1	4	30*	1	28	-10
COc1ccccc1CNC(=O)CSCc1cnn(-c2ccccc2)c1-n1cccc1	2	4	-3	-1	-5
Cc1ccc(C(=O)NN2C(=O)/C(=C/c3cccn3C)SC2=S)cc1	15	2	-15	0	-28
CCCCCCC1(C)NC(=S)N(c2ccccc2)N1 (configuration not stated)	1	-5	13*	0	4
CC1CCCCN1CCNC(=O)c1ccc2c(c1)N(Cc1cccc(Cl)c1)C(=O)c1ccccc1S2=O (configuration not stated)	-2	3	18*	-1	5
Cc1ccc(S(=O)(=O)NCCCN2CCCC2)cc1	2	-3	1	-1	-10
O=C(CCC1CCCC1)NNC(=O)c1ccc(F)cc1	6	-3	50*	1	-13
COc1ccc2[nH]c3c(c2c1)CCNC3c1ccc([N+](=O)[O-])o1 (configuration not stated)	33*	6	21*	22	-32
CCC(CC)CN1C(Nc2ccccc2)=NC[C@@H]1C	1	-3	2	1	1
C=C1CCN([C@@H](CC(C)C)C(=O)NCc2cc(OC)c(OC)c(OC)c2)S(=O)(=O)c2ccccc21	-4	-1	1	-1	6
O=C(NCc1n[nH]c(=S)n1-c1cccc(Cl)c1)c1ccc(S(=O)(=O)N2CCCCC2)cc1	1	-3	10	1	-2
Clc1ccccc1/C=C/C=N/Nc1nc(N2CCOCC2)nc(N2CCOCC2)n1	3	-4	0	1	-1
Cc1ccc(NS(=O)(=O)c2cccc(C(=O)O)c2)cc1S(=O)(=O)N1CCOCC1	0	2	-3	-1	-5
COc1cc(NC(=O)COc2cccc3c2OC(C)(C)C3)cc(OC)c1OC	-1	3	34*	0	-8
O=C(N/N=C/c1ccc(F)cc1)c1ccc(OCc2ccccc2)cc1	2	1	1	-2	-5
C=CCN(C(=O)Cn1c(C(=O)OC)cc2oc(C)cc21)c1ccccc1	7	-1	-2	-2	-29
Cc1nc2c(=O)[nH]c(=S)[nH]c2[nH]c1=O	-13	?	·	103*	2
SMILES	cardiac RTF act	Keap1 Nrf2 FP	LANA-H2A inh	C-LANA FP	RTF Ca sens inh
CN1/C(=C\C=C(/C#N)C(=O)Nc2ccccc2F)C(C)(C)c2ccccc21	39*	1	-15	26	-31
CC(OC(=O)c1ccccc1C(=O)N(C)C1CCCCC1)C(=O)NC1(C#N)CCCCC1 (configuration not stated)	0	-2	-9	0	1
CC1(C)CC(=O)C(C(C#Cc2ccccc2)C2=C(O)CC(C)(C)CC2=O)=C(O)C1	5	-14	17*	1	-7
COc1ccc(C2=CC3=C(Br)C(=O)C(C)(O)C(=O)C3=CO2)cc1 (configuration not stated)	-11	-9	-1	6	3
Cc1ccc(S(=O)(=O)N2CCN(C(=O)C(Cc3ccccc3)NC(=O)c3ccccc3)CC2)cc1 (configuration not stated)	-5	-1	-2	0	3
O=C(Cc1ccc(Br)cc1)N1CCOCC1	3	-1	2	1	-5
Cc1ccc(/C=C2\Oc3cc(OCC(=O)NN)ccc3C2=O)o1	1	-4	4	1	-13
Cn1c(CC(=O)NNC(=O)c2cccnc2)nc2ccccc21	-9	-6	19*	1	1
COc1ccc([C@H]2CC(=O)C=C(c3ccc(F)cc3OCc3ccccc3)C2)cc1OC	-7	3	3	-1	4
COc1cc(CCC(N)c2cccc(O)c2)cc(OC)c1OC (configuration not stated)	4	0	·	-1	5
CC(C)(C=O)C1=CC(=O)c2ccccc2C1=O	-3	1	+	1	-4
CCOc1ccccc1N(CC(=O)Nc1ccc(OC)c(OC)c1)S(=O)(=O)c1ccccc1	52*	-4	6	0	5
COc1cc2c3c(c1)C1(C(=O)N3C(C)(C)C=C2C)C(C#N)=C(N)Oc2cc(C)oc(=O)c21 (configuration not stated)	-1	2	60*	-1	-10
O=C(CSc1nnc(-c2ccncc2)n1-c1ccccc1Cl)Nc1ccc(C(=O)O)cc1	0	-4	48*	0	-4
COC(=O)C(Cc1ccc(O)cc1)NC(=O)C1CCN(S(=O)(=O)c2ccc(C)cc2)CC1 (configuration not stated)	-9	-5	10	0	1
Cc1ccc2c(c1)N(C(C)C(=O)NCc1ccccn1)C(=O)CO2 (configuration not stated)	0	0	1	0	5
CCC1=NN2C(=N)/C(=C\c3ccc(OCc4cc(=O)n5nc(CC)sc5n4)c(OC)c3)C(=O)N=C2S1	-4	-5	·	-1	4
CC(C)(C)c1ccc(OCC(=O)Nc2ccc3c4c(cccc24)C(=O)NC3=O)cc1	3	0	·	2	-19
CC(C(=O)Nc1ccc(F)c(F)c1F)N(C)CCOc1ccccc1 (configuration not stated)	0	-1	11*	0	13
CCOC(=O)c1c(-c2ccccc2)csc1NC(=O)/C(C#N)=C/c1ccc(O)c(OC)c1	47*	-1	-5	1	-56
COc1cc([N+](=O)[O-])ccc1N1C(=O)CC(Sc2nccc(C)n2)C1=O (configuration not stated)	-6	-3	15*	0	2
CC(C)NC(=O)Nc1ccc2c(c1)C(=O)N([C@H](C)CO)C[C@H](C)[C@@H](CN(C)C(=O)Nc1ccc(C(F)(F)F)cc1)O2	-6	-2	+	1	5
O=C(CN(Cc1ccco1)C(=O)c1ccc(N2CCCC2=O)cc1)Nc1ccccc1C(F)(F)F	1	3	-7	0	-12
CC(=O)Nc1ccc(S(=O)(=O)Nc2nc3ccccc3nc2Nc2ccc(C(=O)O)c(O)c2)cc1	-6	4	0	90*	2
CC1CCc2onc(C(=O)NCc3ccco3)c2C1 (configuration not stated)	-3	-4	+	1	-1
COc1ccc(CNC(=O)COC(=O)C(CCSC)NC(=O)c2ccco2)cc1OC (configuration not stated)	-4	-5	117*	-1	-7

Screening results: PubChem BioAssay, several laboratories
